This note sets out measurements from PubChem BioAssay (NCI).

Test in all cases: NCI-60 one-dose screen, 48 h (100 = growth as untreated, 0 = no growth, -100 = all killed)
One assay relates to SN12C renal. The note with it: 10 µM unless noted.
The next assay concerns UO-31 renal. To be noted: 10 µM unless noted.
The next assay relates to TK-10 renal. The note with it: 10 µM unless noted.
The next assay relates to ACHN renal. The note with it: 10 µM unless noted.
The subject of another assay is CAKI-1 renal. The note with it: 10 µM unless noted.
For another assay, the system named is A498 renal. To be noted: 10 µM unless noted.
The next assay deals with CCRF-CEM leukemia. The note with it: 10 µM unless noted.
The next assay concerns SR leukemia. The note with it: 10 µM unless noted.
Another assay concerns RPMI-8226 leukemia. To be noted: 10 µM unless noted.
The subject of the next assay is OVCAR-8 ovarian. To be noted: 10 µM unless noted.
A further assay has as its system OVCAR-5 ovarian. To be noted: 10 µM unless noted.
In the next assay the test system is OVCAR-4 ovarian. The note with it: 10 µM unless noted.
The next assay has as its system SK-OV-3 ovarian. The note with it: 10 µM unless noted.
A further assay has as its system IGROV1 ovarian. To be noted: 10 µM unless noted.
Another assay concerns OVCAR-3 ovarian. To be noted: 10 µM unless noted.
The test system of the next assay is HS 578T breast. To be noted: 10 µM.
In a further assay the test system is MOLT-4 leukemia. To be noted: 10 µM unless noted.
The next assay has as its system NCI/ADR-RES ovarian. To be noted: 10 µM unless noted.

About 83,000 compounds went through this panel and 20% of them were active in at least one assay; those are over-represented in the sample as a whole.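 Treatment: one concentration, 48 hours, 96-well format. Scoring: percent growth, with anything below 10 considered active.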 A number with no mark means an inactive call. Active and inactive are the calls of the source.

Turning to `O=C(/C=C/c1cn(-c2ccccc2)nc1-c1cccc(Nc2ccnc3cc(Cl)ccc23)c1)c1ccc2c(c1)OCO2`, the growth is 117% in the assay on SN12C renal; 84.8% in the assay on UO-31 renal; 123% with TK-10 renal; 105% in the assay on ACHN renal; 100% in the assay on CAKI-1 renal; 92.3% with A498 renal. The growth in the assay on CCRF-CEM leukemia was 17.2%; with SR leukemia, 8.67% (active); with RPMI-8226 leukemia, 59.2%; with OVCAR-8 ovarian, 91.9%; with OVCAR-5 ovarian, 106%; in the assay on OVCAR-4 ovarian, 143%. Besides, the results for the growth in the assay with SK-OV-3 ovarian, with IGROV1 ovarian and in the assay on OVCAR-3 ovarian were 113%, 96.8% and 117%, respectively.
For the compound `COc1cc(C2CC(c3cccc(Nc4ccnc5cc(Cl)ccc45)c3)=NN2c2ccc(Cl)cc2)cc(OC)c1OC` (configuration not stated), the growth in the assay with SN12C renal was 57.1%; with UO-31 renal, 23.6%; in the assay with TK-10 renal, 76.7%; with ACHN renal, 41.5%; with CAKI-1 renal, -1.85% (active); in the assay on A498 renal, 64.9%. The growth was 63.1% in the assay with CCRF-CEM leukemia; 55.9% with SR leukemia; 47.8% with RPMI-8226 leukemia; 55.2% in the assay on OVCAR-8 ovarian; 80.2% in the assay with OVCAR-5 ovarian; 115% in the assay on OVCAR-4 ovarian. Moreover, the growth was 92.2% in the assay on SK-OV-3 ovarian, 39.7% in the assay on IGROV1 ovarian, 83.3% with OVCAR-3 ovarian and 64.8% with HS 578T breast.
For the compound `[Ag].[Ag].[NH-]S(=O)(=O)c1ccc(N=Nc2cc(N=Nc3ccc(S([NH-])(=O)=O)cc3)c3c(NC(=O)C(Cl)Cl)cccc3c2OC(=O)C(Cl)Cl)cc1.[c-]1nccs1.[c-]1nccs1`, the growth is 89.6% in the assay on SN12C renal; 69.4% in the assay on UO-31 renal; 108% in the assay on TK-10 renal; 52.3% in the assay on ACHN renal; 59.1% with CAKI-1 renal; 101% in the assay with A498 renal. Further, the growth is 44.7% in the assay on CCRF-CEM leukemia; 78.4% in the assay with MOLT-4 leukemia; 72.1% in the assay on SR leukemia; 83.5% in the assay on RPMI-8226 leukemia; 68.3% in the assay on OVCAR-8 ovarian; 120% with OVCAR-5 ovarian. The growth is 110% with OVCAR-4 ovarian; 114% in the assay with SK-OV-3 ovarian; 76.2% in the assay on IGROV1 ovarian; 72.7% in the assay with OVCAR-3 ovarian; 76.3% in the assay on HS 578T breast; 90.4% with NCI/ADR-RES ovarian.
Consider `CC1=NOCC(=O)N1`, for which the growth in the assay on SN12C renal is 102%; in the assay with UO-31 renal, 96.5%; with TK-10 renal it was 103%; in the assay on ACHN renal, 102%; in the assay with CAKI-1 renal, 96.3%; in the assay on A498 renal, 111%. For the same compound, the growth with CCRF-CEM leukemia is 90.3%; in the assay on MOLT-4 leukemia, 102%; in the assay on SR leukemia it was 97.5%; in the assay with RPMI-8226 leukemia, 99.9%; in the assay on OVCAR-8 ovarian it was 107%; with OVCAR-4 ovarian it was 95.4%. The growth in the assay with SK-OV-3 ovarian was 103%; in the assay with IGROV1 ovarian it was 104%; with OVCAR-3 ovarian, 108%; with HS 578T breast it was 117%; in the assay on NCI/ADR-RES ovarian, 110%.
As for `O=C(N=Nc1c(Cl)c(O)c2ccccc2c1O)C(=O)Nc1cccc(C(F)(F)F)c1`, the growth in the assay on SN12C renal is 13.2%; with UO-31 renal, 38.7%; in the assay with TK-10 renal it was 116%; in the assay on ACHN renal, 58.4%; in the assay with CAKI-1 renal it was 54.6%; in the assay on A498 renal it was 84.9%. In addition, the growth was 6.57% (active) in the assay on CCRF-CEM leukemia; 35.2% in the assay with MOLT-4 leukemia; 32.2% with SR leukemia; 76.9% with RPMI-8226 leukemia; 83.6% with OVCAR-8 ovarian; 118% in the assay on OVCAR-5 ovarian. Further, the growth in the assay on OVCAR-4 ovarian is 66.9%; with SK-OV-3 ovarian, 89.6%; in the assay on IGROV1 ovarian it was 39.3%; in the assay with OVCAR-3 ovarian it was 24.7%; with HS 578T breast, 83.8%; with NCI/ADR-RES ovarian, 71%.
For `Clc1ccc(Nc2ncnc3c2sc2ncccc23)cc1`, the growth was 20.5% with SN12C renal; -13.8% (active) in the assay with UO-31 renal; 59.3% in the assay on TK-10 renal; 14.7% in the assay with ACHN renal; 18.7% with A498 renal; 21.2% in the assay with CCRF-CEM leukemia. The growth is 15% in the assay with MOLT-4 leukemia; 10.4% in the assay with SR leukemia; 38.2% in the assay with RPMI-8226 leukemia; 12.2% in the assay on OVCAR-8 ovarian; 58.2% with OVCAR-5 ovarian; 85.4% in the assay with OVCAR-4 ovarian. For the same compound, the growth in the assay on SK-OV-3 ovarian was 28.6%; in the assay with IGROV1 ovarian, 66.2%; in the assay on OVCAR-3 ovarian, 56.6%; in the assay with HS 578T breast, 86.8%; in the assay with NCI/ADR-RES ovarian, 19.1%.
As to `O=Cc1ccc2nc(C(Cl)(Cl)Cl)ccc2c1`, the growth is 104% in the assay with SN12C renal; 81.8% in the assay on UO-31 renal; 101% in the assay with TK-10 renal; 101% in the assay on ACHN renal; 99.7% with CAKI-1 renal; 93.6% in the assay with A498 renal. The growth with CCRF-CEM leukemia is 91.9%; with MOLT-4 leukemia, 98.4%; in the assay on SR leukemia, 93.2%; in the assay with RPMI-8226 leukemia, 93.7%; in the assay on OVCAR-8 ovarian it was 107%; in the assay with OVCAR-5 ovarian, 108%. Besides, the growth with OVCAR-4 ovarian was 110%; with SK-OV-3 ovarian, 90.5%; in the assay with OVCAR-3 ovarian it was 103%; in the assay on HS 578T breast, 102%; with NCI/ADR-RES ovarian, 105%.
In the case of `Clc1ccc(-c2nc(Br)cn3ccnc23)cc1`, the growth in the assay on SN12C renal was 86.5%; in the assay with UO-31 renal, 40.3%; in the assay on TK-10 renal, 85.7%; in the assay on ACHN renal, 83.4%; in the assay on A498 renal it was 76.6%; in the assay with CCRF-CEM leukemia, 92.8%. The growth in the assay on MOLT-4 leukemia is 78.9%; with SR leukemia, 92.2%; in the assay on RPMI-8226 leukemia it was 93.4%; with OVCAR-8 ovarian, 86.8%; with OVCAR-5 ovarian, 90.4%; with OVCAR-4 ovarian it was 112%. The growth in the assay on SK-OV-3 ovarian was 88.5%; in the assay on IGROV1 ovarian, 74.3%; in the assay with OVCAR-3 ovarian, 82.8%; with HS 578T breast it was 91.3%.
Turning to `CCOC(CN1CCN(CC(C)C(=O)c2ccccc2)CC1)c1ccccc1` (configuration not stated), the growth is 98.6% with SN12C renal; 89% with UO-31 renal; 115% in the assay on TK-10 renal; 106% in the assay on ACHN renal; 93.7% with CAKI-1 renal; 97.1% in the assay with A498 renal. In addition, the growth is 84.7% in the assay on CCRF-CEM leukemia; 105% in the assay on MOLT-4 leukemia; 99.3% in the assay with SR leukemia; 88.8% with RPMI-8226 leukemia; 104% with OVCAR-8 ovarian; 110% in the assay on OVCAR-5 ovarian. The growth was 93.4% in the assay on OVCAR-4 ovarian; 104% in the assay with IGROV1 ovarian; 112% in the assay with OVCAR-3 ovarian; 115% in the assay on HS 578T breast; 106% with NCI/ADR-RES ovarian.
On to `Nc1ncnc2c1N=C(c1ccc(F)cc1)CC(c1sc(Cl)nc1Cl)N2` (configuration not stated), for which the growth with SN12C renal was 81.3%; in the assay on UO-31 renal, 63.2%; in the assay on TK-10 renal it was 93.2%; with ACHN renal it was 95.5%; in the assay on CAKI-1 renal it was 98%; in the assay on A498 renal it was 68.9%. Moreover, the growth with CCRF-CEM leukemia is 29.1%; in the assay with RPMI-8226 leukemia it was 76.5%; with OVCAR-8 ovarian it was 87.4%; in the assay on OVCAR-5 ovarian, 99.6%; in the assay with OVCAR-4 ovarian, 97.9%; with SK-OV-3 ovarian it was 95.7%. The growth in the assay with IGROV1 ovarian was 93.5%; with OVCAR-3 ovarian, 101%; in the assay on HS 578T breast, 92.5%.
For `CC(=O)Nc1nonc1-c1nc2ccccc2n1Cc1ccc(C(C)(C)C)cc1`, the growth is 82.2% in the assay on SN12C renal; 46.1% with UO-31 renal; 95.5% in the assay with TK-10 renal; 82.1% in the assay on ACHN renal; 69% in the assay with CAKI-1 renal; -4.2% (active) in the assay on A498 renal. The growth in the assay on CCRF-CEM leukemia was 78.4%; in the assay with MOLT-4 leukemia it was 51.7%; in the assay with RPMI-8226 leukemia, 58%; in the assay with OVCAR-8 ovarian, 78.4%; with OVCAR-4 ovarian, 81%; in the assay on SK-OV-3 ovarian it was 88.9%. Besides, the growth in the assay on IGROV1 ovarian is 78.7%; in the assay on OVCAR-3 ovarian, 71.3%; in the assay on HS 578T breast it was 27.1%; in the assay on NCI/ADR-RES ovarian, 59.7%.
As to `Fc1ccc(-c2ccnc3nc(-c4ccncc4)nn23)cc1`, the growth in the assay on SN12C renal is 110%; in the assay on UO-31 renal, 84.5%; with TK-10 renal it was 96.6%; in the assay with ACHN renal, 104%; in the assay on CAKI-1 renal it was 92.1%; in the assay on A498 renal, 83.8%. The growth in the assay with CCRF-CEM leukemia is 110%; in the assay on MOLT-4 leukemia, 94.9%; in the assay with RPMI-8226 leukemia it was 98.5%; with OVCAR-8 ovarian, 96.5%; in the assay on OVCAR-4 ovarian, 109%; in the assay with SK-OV-3 ovarian it was 104%. Further, the growth in the assay on IGROV1 ovarian was 104%; with OVCAR-3 ovarian it was 105%; in the assay with NCI/ADR-RES ovarian, 106%.
